Laboratory results taken from PubChem BioAssay (Tox21).
Values joined by “and” are separate entries in the source; they are usually repeats but may differ in a detail not shown here. Equal entries are not always repeated. The source holds several records for some structures; these can differ, active in one and inactive in another. Active and inactive are the calls of the source. Entries that show only a call come without a potency. Unless noted, calls follow the shape of the dose curve; as a rule, active = well fitted curve in the direction sought with a large enough effect in the repeat runs; inconclusive = weak or mixed curves; inactive = no such curve, though single readings can be large; an effect the other way counts as inactive or inconclusive. Starred links: 1 amine or outer side, 2 acyl side, 3 side chain; linkers in the order of their positions; H or OH if unused. Positions of bridges follow the written chain, without caps; N, C: chain ends. Non-standard residues stand in square brackets, D forms with d. Residues, ends and D or L forms follow the SMILES beside them. Chains are numbered I, II in the order given. Actinocin(9to1) = Cc1c2oc3c(C)ccc(C(=O)[*:1])c3nc-2c(C(=O)[*:2])c(N)c1=O; NMeV = CN[C@H](C(=O)O)C(C)C; Sar = CNCC(=O)O

Legend:
[1] = qHTS assay to identify small molecule antagonists of the thyroid receptor (TR) signaling pathway - cell viability counter screen (AID 743064); also: nearly all actives have a fitted effect of over 50% in size; also: potency is read from the fitted curve at half-maximal effect
How it was run: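 In-well cytotoxicity read by CellTiter-Fluor (30 min, 37 C) following 23.5 h exposure of GH3 cells bearing a TRE-luciferase sensor. Compounds were added alongside 1 nM (final) T3 to drive TR transactivation.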

[2] = qHTS assay to identify small molecule antagonists of the thyroid receptor (TR) signaling pathway (AID 743065); also: nearly all actives have a fitted effect of over 55% in size; also: potency is read from the fitted curve at half-maximal effect
How it was run: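 GH3.TRE-Luc rat pituitary cells carrying two TR response elements driving luciferase were plated for 4 h, given compound plus 1 nM T3 (final), and incubated 23.5 h at 37 C. ONE-Glo luminescence measured reporter inhibition; CellTiter-Fluor fluorescence tracked cytotoxicity.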

[3] = test system: thyroid hormone receptor (rat, GH3 cells); test: qHTS assay to identify small molecule agonists of the thyroid receptor (TR) signaling pathway (AID 743066; calls by dose curve; also: potency is read from the fitted curve at half-maximal effect)
[4] = qHTS assay to identify small molecule antagonists of the estrogen receptor alpha (ER-alpha) signaling pathway - cell viability counter screen (AID 743074; calls by dose curve; also: nearly all actives have a fitted effect of over 45% in size; also: potency is read from the fitted curve at half-maximal effect)
[5] = biological target: Estrogen receptor (Homo sapiens) (UniProt P03372); test: qHTS assay to identify small molecule agonists of the estrogen receptor alpha (ER-alpha) signaling pathway (AID 743075; calls by dose curve; also: potency is read from the fitted curve at half-maximal effect)
[6] = biological target: Estrogen receptor (Homo sapiens) (UniProt P03372); test: qHTS assay to identify small molecule agonists of the estrogen receptor alpha (ER-alpha) signaling pathway using the BG1 cell line (AID 743079); also: nearly all actives have a fitted effect of over 20% in size; also: potency is read from the fitted curve at half-maximal effect
[7] = qHTS assay to identify small molecule antagonists of the estrogen receptor alpha (ER-alpha) signaling pathway using the BG1 cell line (AID 743080; calls by dose curve;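 also: BG1 cells stimulated with 17beta-estradiol alongside compound; nearly all actives have a fitted effect of over 25% in size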; also: potency is read from the fitted curve at half-maximal effect)
How it was run: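 Quantitative HTS on the Tox21 10K library: BG1 cells with endogenous ER-alpha and ERE-luciferase reporter, 17beta-estradiol stimulation, 21.5 h compound exposure, luminescence endpoint with parallel fluorescence cytotoxicity counter-read.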

[8] = qHTS assay to identify small molecule antagonists of the estrogen receptor alpha (ER-alpha) signaling pathway using the BG1 cell line - cell viability counter screen (AID 743081);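 also: compound given together with 17beta-estradiol as the ER stimulus; nearly all actives have a fitted effect of over 45% in size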; also: potency is read from the fitted curve at half-maximal effect
Aromatase (Homo sapiens) = Aromatase (Homo sapiens) (UniProt P11511); test: qHTS assay to identify aromatase inhibitors (AID 743083); also: nearly all actives have a fitted effect of over 55% in size; also: potency is read from the fitted curve at half-maximal effect
[9] = qHTS assay to identify aromatase inhibitors - cell viability counter screen (AID 743084);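 also: cells stimulated with testosterone during compound exposure; nearly all actives have a fitted effect of over 55% in size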; also: potency is read from the fitted curve at half-maximal effect
[10] = biological target: Aryl hydrocarbon receptor (Homo sapiens) (UniProt P35869); test: qHTS assay to identify small molecule that activate the aryl hydrocarbon receptor (AhR) signaling pathway (AID 743085); also: nearly all actives have a fitted effect of over 15% in size; also: potency is read from the fitted curve at half-maximal effect;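 as to activation: HG2L7.5c1 human HepG2 liver cells with stably integrated DRE-driven firefly reporter; series mostly up to about 70 µM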
How it was run: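 Luminescence (ONE-Glo) from a dioxin-responsive-element luciferase reporter in HG2L7.5c1 HepG2 cells after 24 hr compound exposure at 37C; viability measured by CellTiter-Fluor fluorescence beforehand.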

[11] = qHTS assay to identify small molecule that activate the aryl hydrocarbon receptor (AhR) signaling pathway - cell viability counter screen (AID 743086); also: nearly all actives have a fitted effect of over 45% in size; also: potency is read from the fitted curve at half-maximal effect
How it was run: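 HepG2-AhR-luc (HG2L7.5c1) cells, 4000/well, were preincubated 5 h at 37C, exposed to compound in qHTS format for 24 hr at 37C, then given CellTiter-Fluor for 30 min; viability was read as fluorescence in the reporter wells.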

[12] = biological target: Peroxisome proliferator-activated receptor gamma (Homo sapiens) (UniProt P37231); test: qHTS assay to identify small molecule agonists of the peroxisome proliferator-activated receptor gamma (PPARg) signaling pathway (AID 743094; active = well fitted activation curve with a large enough effect in the signal ratio in the repeat runs, not every such curve was filed as active; inconclusive = weak or mixed curves, or effect the other way; inactive = no such curve, though single readings can be large or run the other way; the % refers to the signal ratio)
How it was run: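 HEK293H PPARg-bla cells, 5 h settle at 37C/5% CO2; compound (DMSO) 17 h, 37C; B/G FRET substrate 1 h RT; fluorescence intensity read-out. qHTS format.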

[13] = qHTS assay to identify small molecule antagonists of the peroxisome proliferator-activated receptor gamma (PPARg) signaling pathway - cell viability counter screen (AID 743194); also: nearly all actives have a fitted effect of over 55% in size; also: potency is read from the fitted curve at half-maximal effect
How it was run: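 PPARg-UAS-bla HEK293H cells were plated, rested 5 h at 37 C, then treated with compounds plus rosiglitazone (50 nM final) for 17 h at 37 C; viability was then read by CellTiter-Glo luminescence after 30 min at room temperature.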

[14] = qHTS assay for small molecule agonists of the antioxidant response element (ARE) signaling pathway (AID 743202; active = well fitted activation curve with a large enough effect in the signal ratio in the repeat runs, not every such curve was filed as active; inconclusive = weak or mixed curves, or effect the other way; inactive = no such curve, though single readings can be large or run the other way; the % refers to the signal ratio; also: potency is read from the fitted curve at half-maximal effect)
How it was run: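 Steps: seed ARE-bla HepG2 cells (2,000/well); incubate 5 h at 37 C; add compounds by pin tool; incubate 16 h at 37 C; add FRET substrate; read fluorescence after 2 h at RT.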

[15] = qHTS assay for small molecule agonists of the antioxidant response element (ARE) signaling pathway - cell viability counter screen (AID 743203; calls by dose curve; also: nearly all actives have a fitted effect of over 55% in size; also: potency is read from the fitted curve at half-maximal effect)
How it was run: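 Luminescence read-out (CellTiter-Glo, 30 min at room temperature) measured cell viability in the same wells as the ARE beta-lactamase reporter. HepG2 ARE-bla cells were treated with compounds for 16 hrs at 37C/5% CO2.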

[16] = qHTS assay for small molecule activators of the heat shock response signaling pathway - cell viability counter screen (AID 743209); also: nearly all actives have a fitted effect of over 50% in size; also: potency is read from the fitted curve at half-maximal effect
How it was run: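 HSE-bla HeLa; 1500 cells/well; overnight 37 C, 5% CO2; compound 5 h 37 C; LiveBLAzer B/G substrate 2.5 h RT; CellTiter-Glo 30 min RT; luminescence.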

[17] = biological target: Estrogen receptor (Homo sapiens) (UniProt P03372); test: qHTS assay to identify small molecule antagonists of the estrogen receptor alpha (ER-alpha) signaling pathway (AID 743069; active = well fitted curve in the direction sought with a large enough effect in the signal ratio in the repeat runs, not every such curve was filed as active; inconclusive = weak or mixed curves, or effect the other way; inactive = no such curve, though single readings can be large or run the other way; the % refers to the signal ratio; also: potency is read from the fitted curve at half-maximal effect)
How it was run: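 Screening used a UAS-driven beta-lactamase reporter integrated into HEK293 cells expressing ER-alpha, stimulated with 17beta-estradiol alongside test compounds over 18 hr at 37C; signal came from LiveBLAzer B/G FRET fluorescence.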

[18] = qHTS assay for small molecule activators of the heat shock response signaling pathway (AID 743210; active = well fitted activation curve with a large enough effect in the signal ratio in the repeat runs, with a control signal flat, not every such curve was filed as active; inconclusive = weak or mixed curves; the % refers to the signal ratio;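 also: HeLa cells with beta-lactamase reporter driven by heat shock elements; series mostly up to about 63 µM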)
How it was run: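 Activation of heat shock element-controlled beta-lactamase expression is measured in HeLa cells by LiveBLAzer FRET fluorescence, with compound exposure lasting 5 h at 37 C and substrate loading 2.5 h at room temperature.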

[19] = biological target: Peroxisome proliferator-activated receptor gamma (Homo sapiens) (UniProt P37231); test: qHTS assay to identify small molecule antagonists of the peroxisome proliferator-activated receptor gamma (PPARg) signaling pathway (AID 743191; calls by dose curve; also: series mostly up to about 63 µM; nearly all actives have a fitted effect of over 30% in size)
How it was run: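 GeneBLAzer PPARg UAS-bla HEK293H cells carrying a UAS-driven beta-lactamase reporter were plated at 3000 cells/well, preincubated 5 h at 37C, then given compound for 17 h at 37C; LiveBLAzer B/G FRET substrate was read after 1 h at room temperature.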

Sequence of Estrogen receptor (Homo sapiens) (P03372 whole entry, looked up): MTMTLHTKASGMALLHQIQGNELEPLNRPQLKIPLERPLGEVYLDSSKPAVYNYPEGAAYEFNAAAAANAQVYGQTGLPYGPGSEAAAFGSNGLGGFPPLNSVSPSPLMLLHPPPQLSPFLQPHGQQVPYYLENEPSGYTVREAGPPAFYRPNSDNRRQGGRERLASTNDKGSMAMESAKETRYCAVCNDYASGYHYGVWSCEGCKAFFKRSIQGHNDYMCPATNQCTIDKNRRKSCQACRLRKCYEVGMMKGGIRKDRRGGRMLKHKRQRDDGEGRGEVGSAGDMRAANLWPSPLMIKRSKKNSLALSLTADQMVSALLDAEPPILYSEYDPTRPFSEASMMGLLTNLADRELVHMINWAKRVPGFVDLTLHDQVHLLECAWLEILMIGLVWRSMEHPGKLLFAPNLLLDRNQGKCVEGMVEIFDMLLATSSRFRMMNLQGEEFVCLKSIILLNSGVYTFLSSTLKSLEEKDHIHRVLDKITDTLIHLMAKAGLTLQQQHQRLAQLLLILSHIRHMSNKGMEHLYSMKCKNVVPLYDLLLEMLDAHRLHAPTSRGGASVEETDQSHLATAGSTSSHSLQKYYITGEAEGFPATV
Sequence of Aromatase (Homo sapiens) (P11511 whole entry, looked up): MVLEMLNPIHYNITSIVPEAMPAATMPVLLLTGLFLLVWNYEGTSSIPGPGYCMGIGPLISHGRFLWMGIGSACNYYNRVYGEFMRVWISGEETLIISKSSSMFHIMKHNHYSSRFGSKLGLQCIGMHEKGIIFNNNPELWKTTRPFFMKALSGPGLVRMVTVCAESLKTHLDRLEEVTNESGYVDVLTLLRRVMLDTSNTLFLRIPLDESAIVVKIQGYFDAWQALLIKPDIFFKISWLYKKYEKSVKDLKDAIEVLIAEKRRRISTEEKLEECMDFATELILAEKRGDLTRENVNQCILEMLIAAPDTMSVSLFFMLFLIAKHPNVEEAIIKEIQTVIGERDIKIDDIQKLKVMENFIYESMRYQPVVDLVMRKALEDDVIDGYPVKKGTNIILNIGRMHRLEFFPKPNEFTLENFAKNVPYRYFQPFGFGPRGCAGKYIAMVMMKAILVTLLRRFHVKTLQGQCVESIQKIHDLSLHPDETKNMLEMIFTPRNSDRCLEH
Sequence of Peroxisome proliferator-activated receptor gamma (Homo sapiens) (P37231 whole entry, looked up): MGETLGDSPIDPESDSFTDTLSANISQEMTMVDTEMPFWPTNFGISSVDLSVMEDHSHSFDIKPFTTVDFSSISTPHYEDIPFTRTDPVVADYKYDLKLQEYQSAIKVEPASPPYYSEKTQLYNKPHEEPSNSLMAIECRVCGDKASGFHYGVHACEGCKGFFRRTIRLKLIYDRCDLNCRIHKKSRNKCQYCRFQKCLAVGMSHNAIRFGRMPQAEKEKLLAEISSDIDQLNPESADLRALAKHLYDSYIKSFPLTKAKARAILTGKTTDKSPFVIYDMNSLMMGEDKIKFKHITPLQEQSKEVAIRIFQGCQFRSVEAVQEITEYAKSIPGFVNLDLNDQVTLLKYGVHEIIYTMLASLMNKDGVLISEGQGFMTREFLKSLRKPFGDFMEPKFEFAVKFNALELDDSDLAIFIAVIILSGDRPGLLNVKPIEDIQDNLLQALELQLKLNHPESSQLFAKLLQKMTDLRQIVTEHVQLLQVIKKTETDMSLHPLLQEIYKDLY
Sequence of Aryl hydrocarbon receptor (Homo sapiens) (P35869 whole entry, looked up): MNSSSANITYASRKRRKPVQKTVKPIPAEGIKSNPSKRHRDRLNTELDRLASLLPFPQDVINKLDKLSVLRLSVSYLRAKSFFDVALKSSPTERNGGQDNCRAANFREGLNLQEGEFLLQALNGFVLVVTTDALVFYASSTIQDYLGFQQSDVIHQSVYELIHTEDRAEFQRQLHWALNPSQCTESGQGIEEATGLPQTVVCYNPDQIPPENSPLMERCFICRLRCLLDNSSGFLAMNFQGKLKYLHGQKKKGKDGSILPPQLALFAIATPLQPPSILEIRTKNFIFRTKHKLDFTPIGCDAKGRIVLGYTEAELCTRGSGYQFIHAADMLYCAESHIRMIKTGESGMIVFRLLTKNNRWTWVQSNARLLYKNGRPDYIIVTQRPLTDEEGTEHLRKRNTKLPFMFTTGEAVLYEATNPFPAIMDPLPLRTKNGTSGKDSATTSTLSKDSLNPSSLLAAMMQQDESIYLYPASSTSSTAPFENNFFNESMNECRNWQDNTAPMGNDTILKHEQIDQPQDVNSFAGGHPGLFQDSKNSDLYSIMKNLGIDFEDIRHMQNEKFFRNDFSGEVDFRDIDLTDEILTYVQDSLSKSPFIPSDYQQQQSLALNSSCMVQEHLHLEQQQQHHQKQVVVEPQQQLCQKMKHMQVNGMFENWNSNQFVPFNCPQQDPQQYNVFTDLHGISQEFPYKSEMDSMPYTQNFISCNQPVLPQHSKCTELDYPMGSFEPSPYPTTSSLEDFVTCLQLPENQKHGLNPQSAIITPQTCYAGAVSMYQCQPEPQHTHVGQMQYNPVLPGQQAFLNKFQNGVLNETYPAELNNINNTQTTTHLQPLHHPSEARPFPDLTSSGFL

| SMILES | Potency [1] | Potency [2] | Potency [3] | Potency [4] | Potency [5] | Potency [6] | Potency [7] | Potency [8] | Potency (Aromatase (Homo sapiens)) | Potency [9] | Potency [10] | Potency [11] | Potency [12] | Potency [13] | Potency [14] | Potency [15] | Potency [16] | Potency [17] | Potency [18] | Potency [19] |
| --- | --- | --- | --- | --- | --- | --- | --- | --- | --- | --- | --- | --- | --- | --- | --- | --- | --- | --- | --- | --- |
| COc1cc(C(=S)N2CCOCC2)ccc1O | inactive | inactive | inactive | inactive | inactive | inactive | inactive | inactive | inactive | inactive | inactive | inactive | inactive | inactive | inactive | inactive | inactive | – | – | – |
| COC(=O)/C=C/c1ccccc1 | inactive | inactive | inactive | inactive | inactive | – | inactive | inactive | inactive | inactive | inactive | inactive | inactive | inactive | inactive | inactive | inactive | inactive | inactive | – |
| CC(=O)OCC1=C(C(=O)O)N2C(=O)[C@@H](NC(=O)Cc3cccs3)[C@H]2SC1 | inactive | inactive | inactive | inactive | – | – | – | inactive | inactive | inactive | inactive | inactive | inactive | inactive | – | inactive | inactive | – | – | inactive |
| C=CC(=O)OCCCCCCOC(=O)C=C | 55.1 µM (active) and 54.5 µM (active) | 27.6 µM (active) and 43.3 µM (active) | inactive | inactive | – | inactive | – | inactive | – | – | inactive | inactive | – | inactive | 10.9 µM (active) | – | 17.4 µM (active) | – | – | – |
| NNCCc1ccccc1 | inactive and 27.4 µM (active) | 30.7 µM (active) | inactive | inactive | – | – | – | inactive | inactive | inactive | 10.1 µM (active) and 30.7 µM (active) | inactive | inactive | inactive | inactive | inactive | inactive | – | inactive | inactive |
| CC1=C(C=O)C(C)(C)CC=C1 | inactive | inactive | inactive | inactive | – | – | – | inactive | inactive | inactive | inactive | inactive | inactive | – | – | inactive | inactive | – | inactive | – |
| Cc1cc(C2(c3cc(C)c(O)cc3C)OS(=O)(=O)c3ccccc32)c(C)cc1O | 54.5 µM (active) | inactive | inactive | inactive | 1.38 µM [inconclusive] (active) and inactive | 864 nM (active) and 10.9 µM (active) | – | 27.3 µM (active) and 24.3 µM (active) | – | 21.7 µM (active) and 24.3 µM (active) | 30.6 µM (active) and inactive | 19.3 µM (active) and 21.7 µM (active) | inactive | inactive | inactive | inactive | inactive | 1.74 µM [inconclusive] (active) | – | inactive |
| Nc1cc(Cl)c(-c2cc(Cl)c(N)cc2Cl)cc1Cl | 10.9 µM (active) and 8.63 µM (active) | 1.53 µM (active) and 1.54 µM (active) | inactive | 48.9 µM (active) and 24.5 µM (active) | inactive | – | 54.4 µM (active) and 54.5 µM (active) | inactive | 12.2 µM (active) and 15.4 µM (active) | 48.5 µM (active) | – | inactive | – | 48.9 µM (active) and 17.4 µM (active) | – | 61.1 µM (active) and 21.7 µM (active) | 24.5 µM (active) | 1.55 µM [inconclusive] (active) and 19.5 µM [inconclusive] (active) | – | – |
| Cc1cc(C(C)(C)C)c(O)c(C(C)(C)C)c1 | inactive | inactive | inactive | inactive | – | – | – | inactive | inactive | inactive | inactive | inactive | inactive | inactive | inactive | inactive | inactive | – | inactive | inactive |
| c1ccc2cc3c(ccc4ccccc43)cc2c1 | inactive | inactive | inactive | inactive | 55.1 µM [activator] (active) and inactive | 54.6 µM (active) and 48.6 µM (active) | – | inactive | inactive | inactive | 4.34 µM (active) and 6.86 µM (active) | inactive | inactive | inactive | 6.11 µM (active) | – | inactive | – | inactive | inactive |
| Cc1c2oc3c(C)ccc(C(=O)N[C@@H]4C(=O)N[C@H](C(C)C)C(=O)N5CCC[C@H]5C(=O)N(C)CC(=O)N(C)[C@@H](C(C)C)C(=O)O[C@@H]4C)c3nc-2c(C(=O)N[C@@H]2C(=O)N[C@H](C(C)C)C(=O)N3CCC[C@H]3C(=O)N(C)CC(=O)N(C)[C@@H](C(C)C)C(=O)O[C@@H]2C)c(N)c1=O (I: T[dV]P[Sar][NMeV] / II: T[dV]P[Sar][NMeV]; ester I:1-I:C, II:1-II:C; linker I:N-II:N via Actinocin(9to1)) | 6 nM (active) and 0.9 nM (active) | 0.0042 µM (active) | inactive | – | inactive | – | 84.1 nM (active) and 10.6 nM (active) | 15 µM (active) and 13.3 µM (active) | 94.4 nM (active) and 1.7 nM (active) | 7.48 µM (active) | inactive | 18.8 nM (active) and 14.9 µM (active) | – | – | – | – | – | 53.5 nM [inconclusive] (active) and 13.4 nM [inconclusive] (active) | inactive | – |
| O=C(O)c1cn(-c2ccc(F)cc2)c2cc(N3CCNCC3)c(F)cc2c1=O | inactive | inactive | inactive | inactive | – | – | – | inactive | inactive | inactive | inactive | inactive | inactive | inactive | inactive | inactive | inactive | – | inactive | – |
| CC(C)(C)c1cc(C(C)(C)C)c(O)c(C(C)(C)C)c1 | 27.3 µM (active) | 27.3 µM (active) | 9.69 µM (active) | inactive | inactive | inactive | – | inactive | – | inactive | inactive | inactive | – | inactive | – | inactive | 54.9 µM (active) and 49 µM (active) | – | – | – |
| Nc1nc2ccccc2[nH]1 | inactive | inactive | inactive | inactive | inactive | inactive | – | inactive | inactive | inactive | – | inactive | inactive | inactive | inactive | – | inactive | inactive | inactive | – |
| Cc1cc(OCCOCC[N+](C)(C)Cc2ccccc2)ccc1C(C)(C)CC(C)(C)C | 10.6 µM (active) and 12.1 µM (active) | 13.3 µM (active) and 10.8 µM (active) | inactive | 15.1 µM (active) and 6.13 µM (active) | inactive | – | – | inactive | 21.1 µM (active) and 30.5 µM (active) | 26.6 µM (active) and 60.8 µM (active) | inactive | 29.8 µM (active) and 60.8 µM (active) | inactive | 15.4 µM (active) and 29.8 µM (active) | – | 19.2 µM (active) and 29.8 µM (active) | 38.7 µM (active) | – | – | – |
